Results filed as inconclusive are left out. Calls of active or inactive are those of the source. Calls follow the shape of the dose curve; as a rule, active = well fitted curve in the direction sought with a large enough effect; inconclusive = small, poorly fitted or top-dose-only effect, or another doubt; inactive = no such curve, though single readings can be large; an effect the other way counts as inactive or inconclusive.
System: not listed separately
Assay: Confirmation and Secondary Assay for Modulators of Hemoglobin Beta Chain Splicing at IVS2 705 locus (AID 930);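 also: HeLa cells stably expressing the EGFP-705 splicing reporter; GFP fluorescence per well restored by corrected splicing of the IVS2-705 intron in EGFP; % of control where 0% means no effect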
Conditions: HeLa EGFP-705 splicing reporter, GFP fluorescence, 48 h; series mostly up to 46.1 µM; activation: at the top concentration
Outline: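 HeLa IVS2-705 EGFP reporter cells, 500/well, compound 2 d at 37C; correct splicing yields fluorescent EGFP. Control: 500 nM antisense PNA. Read-out: total peak GFP intensity.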

Structure (SMILES) | activation
CCN(CC)CCOC(=O)C(c1ccccc1)C1CCCCC1 (centres undefined) | 2.71% (inactive)
Cc1c(C(N)=O)cc([N+](=O)[O-])cc1[N+](=O)[O-] | -1.15% (inactive)
CCCCOc1ccc(OCCCN2CCOCC2)cc1 | -1.82% (inactive)
CNCCC=C1c2ccccc2CCc2ccccc21 | 4.38% (inactive)
CCN(CCCCOC(=O)c1ccc(OC)c(OC)c1)C(C)Cc1ccc(OC)cc1 (centres undefined) | 0.439% (inactive)
CC(CCc1ccccc1)NCC(O)c1ccc(O)c(C(N)=O)c1 (centres undefined) | -0.123% (inactive)
CO/N=C1\CN(c2nc3c(cc2F)c(=O)c(C(=O)O)cn3C2CC2)CC1CN (centres undefined) | 0.925% (inactive)
CN(C(=O)CN(CCO)CC(=O)N(C)C(C)(C)Cc1ccccc1)C(C)(C)Cc1ccccc1 | -1.35% (inactive)
O=C(OCC(O)CO)c1ccccc1Nc1ccnc2cc(Cl)ccc12 (centres undefined) | 1.01% (inactive)
Oc1c(I)cc(I)c2cccnc12 | -0.251% (inactive)
OC(CCN1CCCCC1)(c1ccccc1)c1ccccc1 | -1.26% (inactive)
CCCCc1nc(Cl)c(CO)n1Cc1ccc(-c2ccccc2-c2nn[nH]n2)cc1 | -0.0165% (inactive)

Molecular target: Muscarinic acetylcholine receptor M1 (Rattus norvegicus) (UniProt P08482)
Assay: qHTS Assay for Antagonists of Acetylcholine Muscarinic M1 Receptor: Kinetic Measurement of Intracellular Calcium Response (AID 943);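 also: Fluo-4 calcium signal as peak divided by basal fluorescence over 4 min; nearly all actives have a fitted effect of over 75% in size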
Conditions: M1-expressing cells, kinetic intracellular calcium fluorescence; series mostly up to 35.3 µM; activity change, negative = inhibition: at the top concentration
Outline: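 Quantitative HTS in CHO-M1 (rat receptor) cells: 10 min compound exposure ahead of 100 nM carbachol, Fluo-4 fluorescence followed 4 min, value expressed as peak-to-basal ratio.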

Chain of Muscarinic acetylcholine receptor M1 (Rattus norvegicus) (P08482 whole entry, looked up): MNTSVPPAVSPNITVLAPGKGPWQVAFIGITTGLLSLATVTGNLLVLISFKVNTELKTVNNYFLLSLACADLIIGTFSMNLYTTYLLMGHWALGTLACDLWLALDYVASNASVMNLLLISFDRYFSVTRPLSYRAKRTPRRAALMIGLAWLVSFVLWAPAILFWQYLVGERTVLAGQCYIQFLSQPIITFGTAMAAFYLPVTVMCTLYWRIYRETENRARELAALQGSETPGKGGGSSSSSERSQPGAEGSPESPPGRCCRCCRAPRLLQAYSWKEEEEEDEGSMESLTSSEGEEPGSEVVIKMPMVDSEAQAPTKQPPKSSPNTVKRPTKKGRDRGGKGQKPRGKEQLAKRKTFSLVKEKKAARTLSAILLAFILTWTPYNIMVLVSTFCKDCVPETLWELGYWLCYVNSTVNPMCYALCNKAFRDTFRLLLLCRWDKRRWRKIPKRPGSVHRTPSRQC

Structure (SMILES) | activity change, negative = inhibition
Oc1cc(O)c2c(c1)O[C@H](c1ccc(O)c(O)c1)[C@H](O)C2 | -34.6% (inactive)
C[C@@H]1C(=O)NC2=Nc3cccc(Cl)c3CN21 | -17.1% (inactive)
N[C@@H](Cc1cnc[nH]1)C(=O)O | -25% (inactive)
O=C1CCC(c2ccc(-n3ccnc3)cc2)=NN1 | -40.6% (inactive)

Molecular target: Muscarinic acetylcholine receptor M1 (Rattus norvegicus) (UniProt P08482)
Assay: qHTS Assay for Antagonists of Acetylcholine Muscarinic M1 Receptor: Measurement of IP-One Response (AID 944); also: nearly all actives have a fitted effect of over 75% in size; also: potency is read from the fitted curve at half-maximal effect
Conditions: CHO-M1 cells, IP-One HTRF, antagonist mode; series mostly up to 46.1 µM; activity change, negative = inhibition: at the top concentration
Outline: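 Antagonism was measured as loss of carbachol-driven (EC80) IP1 accumulation in CHO cells carrying rat M1, using a homogeneous IP-One TR-FRET kit read at 620 and 665 nm.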

Structure (SMILES) | activity change, negative = inhibition | Potency
Nc1cc(Cl)c(NC2=NCCN2)c(Cl)c1 | -44.6% (inactive) | 
CC(C)COC(=O)OCN1C(=O)CN(CCN2CC(=O)N(COC(=O)OCC(C)C)C(=O)C2)CC1=O | -32% (inactive) | 
Oc1cc(O)c2c(c1)O[C@H](c1ccc(O)c(O)c1)[C@H](O)C2 | -37.4% (inactive) | 
C[C@@H]1C(=O)NC2=Nc3cccc(Cl)c3CN21 | -46.2% (inactive) | 
N[C@@H](Cc1cnc[nH]1)C(=O)O | -36.6% (inactive) | 
O=C1CCC(c2ccc(-n3ccnc3)cc2)=NN1 | -23% (inactive) | 
COc1cc(NS(C)(=O)=O)ccc1Nc1c2ccccc2nc2ccccc12 |  | 10 µM (active)

Molecular target: Pyruvate kinase (Leishmania mexicana) (UniProt Q27686)
Assay: qHTS Validation Assay for Inhibitors of Leishmania Mexicana Pyruvate Kinase (AID 945);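 also: 0% = DMSO only neutral control wells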
Conditions: purified L. mexicana pyruvate kinase, enzyme activity, E451W mutant enzyme; series mostly up to 57.5 µM; activity change, negative = inhibition: at the top concentration
Outline: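 Eight-point qHTS titrations; enzyme 0.2 nM LmPYK (E451W mutant); substrates 0.5 mM PEP, 0.1 mM ADP; 7 mM MgCl2; 1 h room temperature; PKLight luminescence normalized to neutral control.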

Structure (SMILES) | activity change, negative = inhibition
Nc1cc(Cl)c(NC2=NCCN2)c(Cl)c1 | 6.3% (inactive)
CC(C)COC(=O)OCN1C(=O)CN(CCN2CC(=O)N(COC(=O)OCC(C)C)C(=O)C2)CC1=O | -4.3% (inactive)
CN1[C@@H]2CC[C@H]1CC(OC(=O)c1c[nH]c3ccccc13)C2 (some centres undefined) | 14.9% (inactive)
C[C@]12CC[C@@H]3c4ccc(O)cc4CC[C@H]3[C@@H]1CC[C@@H]2O | -8.67% (inactive)
CNCCC=C1c2ccccc2CCc2ccccc21 | 6.77% (inactive)
Oc1cc(O)c2c(c1)O[C@H](c1ccc(O)c(O)c1)[C@H](O)C2 | 13.2% (inactive)
C[C@@H]1C(=O)NC2=Nc3cccc(Cl)c3CN21 | 5.16% (inactive)
N[C@@H](Cc1cnc[nH]1)C(=O)O | 3.22% (inactive)
CN1CCC[C@@H]1c1cccnc1 | -3.14% (inactive)
O=C1CCC(c2ccc(-n3ccnc3)cc2)=NN1 | -6.42% (inactive)
CCCC1O[C@@H]2C[C@H]3[C@@H]4CCC5=CC(=O)C=C[C@]5(C)[C@H]4[C@@H](O)C[C@]3(C)[C@]2(C(=O)CO)O1 (some centres undefined) | 7.8% (inactive)
